ChEMBL document CHEMBL4513216, “Probing the Open Global Health Chemical Diversity Library for Multistage-Active Starting Points for Next-Generation Antimalarials” (ACS Infect Dis, 2020)
In all, about 69,000 compounds went through this assay and about 8,600 (12%) showed an effect of 50% or more. Many of the other results were omitted from the sample, so strong results are more common in it than they were.

System: Plasmodium berghei
Assay: Screen against P. berghei liver stage (PbLuc), transformed with Luciferase, at 10uM
Assay type: functional, HepG2
Details: tested at 10 uM

Row | Compound | INHIBITION
1 | CC(CN1CCOCC1)n1cncc1-c1ccc2c(c1)CCCN2C (stereo unspecified) | -16%
2 | Cc1ccsc1-c1nc(CN(C)Cc2cc[nH]n2)c(C)o1 | 54.6%
3 | N#Cc1ccc(N2CCC3(CCC(=O)N3Cc3cccnc3)CC2)nc1 | 27.6%
4 | COC(=O)c1cccn1C1CCN(Cc2cnc3ccccn23)CC1 | 66.8%
5 | O=C(c1ccsc1)N1CCN2C[C@H](OCc3cccnc3)C[C@H]2C1 | 21.6%
6 | OC(CNCCn1cccn1)c1cccc(Br)c1 (stereo unspecified) | 11.2%
7 | Cc1cc(NC(=O)N2CCN(c3cccs3)CC2)ccc1C(N)=O | 41%
8 | Cc1nc(CNC(=O)N(Cc2ccccc2)CC(C)(C)O)oc1C | 28.6%
9 | Cc1noc(C)c1-c1cccc(C2CCN(S(=O)(=O)N(C)C)CC2)n1 | 32.4%
10 | CCc1cnc(CNC(=O)N2CCCC(c3ncc[nH]3)C2)s1 (stereo unspecified) | 40.6%
11 | CCN(CC)Cc1nc2c(o1)CN(C(=O)c1ccc3[nH]ccc3c1)C2 | 0.804%
12 | Cc1cnc(C)c(N2CCCC(CO)(Cc3cccc(Cl)c3)C2)n1 (stereo unspecified) | 34.6%
13 | CC(C)(C)CN1CCCC12CCN(S(=O)(=O)c1ccccc1)C2 (stereo unspecified) | 78.8%
14 | CN(C)C(=O)N1CCc2c(CNc3ncccn3)cncc2C1 | 6.38%
15 | Cc1n[nH]c(C2CN(C(=O)CCOCC(F)(F)F)CCO2)n1 (stereo unspecified) | 13.6%
16 | O=S(=O)(N1CCOCC1)N1CCCCC1CCn1cccn1 (stereo unspecified) | -84.5%
17 | C/N=C1\c2cc3cc(OC)ccc3n2CCN1Cc1ccccc1 | 83%
18 | O=C([C@@H]1CSCN1)N1CCC2(CC1)CNCc1ccccc12 | 27.5%
19 | N#Cc1ccc(N2CCCC(CO)(CCOc3ccccc3)C2)nc1 (stereo unspecified) | 59.1%
20 | CNC(=O)[C@@]12CCO[C@@H]1CCN(S(=O)(=O)c1cccc(C)c1)C2 | 38.7%
21 | COCC(=O)N1CCN(C)C(=O)C(Cc2ccccc2-c2cccs2)C1 (stereo unspecified) | -20.6%
22 | O=C(NC[C@]12COC[C@H]1CN(Cc1nccs1)C2)c1cscn1 | 47.9%

Row | Compound | INHIBITION
23 | O=C(NC[C@]12COC[C@H]1CN(Cc1nccs1)C2)c1ccsc1 | 7.31%
24 | CN(CC(=O)N1CCCCC1Cn1cccn1)C1CC1 (stereo unspecified) | -79.3%
25 | Cc1ccc(CN2Cc3nnn(C)c3C(COCc3ccccc3)C2)o1 (stereo unspecified) | 28.4%
26 | CC(=O)N[C@@H]1CN(S(=O)(=O)Cc2ccccc2)C[C@H]1C(C)C | 41.6%
27 | COc1ccccc1CC(=O)N1CCCC(CNS(C)(=O)=O)C1 (stereo unspecified) | 4.623%
28 | Cc1noc(C)c1CN1CCC(c2nc3cc(Cl)ccc3o2)CC1 | 72.3%
29 | CCN1CCCC(CNC(=O)CCc2ccc(OC)c(F)c2)C1 (stereo unspecified) | 11.5%
30 | c1cnc(N2CCC3(CCCN(CC4CCCCC4)C3)C2)cn1 (stereo unspecified) | 63%
31 | O=C1CCC2(CCCN(C(=O)NCc3ccccc3)CC2)N1 (stereo unspecified) | 8.74%
32 | O=C1CCC(=O)N1CCN1CCN(c2cc(F)ccc2F)CC1 | 79.1%
33 | CN(Cc1ccc([S+](C)[O-])cc1)c1cncc(Cl)n1 (stereo unspecified) | 52.2%
34 | CN(C)c1ncnc2c1CCN(Cc1nccs1)CC2 | -12.1%
35 | CC1c2ncc(Cn3cncn3)n2CCN1C(=O)N(C)C (stereo unspecified) | 49%
36 | Fc1cccc(N2CCCC3(C2)CN(c2cnccn2)CCO3)c1 (stereo unspecified) | 23.3%
37 | COc1ccc(CCC2CCCCN2)cc1 (stereo unspecified) | 49.6%
38 | CC(=O)N1CCN(Cc2ccc3c(c2)OCCO3)CC(O)C1 (stereo unspecified) | 15.8%
39 | CCOC(C)c1noc(CN2CCN(c3nnc(C)s3)CC2)n1 (stereo unspecified) | 65.8%
40 | CCOCCCNc1ncc(-c2onc(C)c2C)c(-c2ccco2)n1 | 27.465%
41 | c1ccc(C2CN(CCc3ccncc3)CCO2)cc1 (stereo unspecified) | 6.12%
42 | COc1cccc(CN2CCC(O)(c3ccc(C)cn3)CC2)c1OC | -57.5%
43 | CCS(=O)(=O)N1C[C@@H]2COC[C@@H](Cc3nc(C)no3)[C@@H]2C1 | 12.1%
44 | COc1cccc(CCN2C[C@H]3CCNCC[C@H]3S2(=O)=O)c1 | 24.6%

Row | Compound | INHIBITION
45 | Cc1noc(C)c1CN(C)Cc1csc(-c2ccc(C(C)C)cc2)n1 | 91.1%
46 | Cc1nn(CCC(=O)NC2CCCOC2)c(C)c1C (stereo unspecified) | 3.35%
47 | Cc1cc(C)c(CNC(=O)C2CCN(c3cnccn3)CC2)c(=O)[nH]1 | 12.255%
48 | Cn1nc(Cn2ccnc2)c2c1CN(c1ncccn1)C2 | 3.88%
49 | Cc1ccc(-c2csc3c(=O)[nH]c(N4CCCC(C(=O)O)C4)nc23)cc1 (stereo unspecified) | 32.8%
50 | Cn1cc(C2CCCN2C(=O)c2cnc(-c3ccccn3)s2)cn1 (stereo unspecified) | -59.7%
51 | Cc1ccc(CN2CCN(C(=O)c3ccc(Br)o3)CC2)cc1 | 92.8%
52 | Cc1cc(NC(=O)N2CCCC2C(=O)NC2CC2)c2ncccc2c1 (stereo unspecified) | 22.6%
53 | CCc1nc2n(n1)CC(NCc1nc(C)c(C)o1)CC2 (stereo unspecified) | 46.6%
54 | COCCCn1ccc(NS(=O)(=O)c2cc(F)c(C)cc2F)n1 | 23.1%
55 | CS(=O)(=O)N1CCOC2(CCCN(c3cnccn3)C2)C1 (stereo unspecified) | -14%
56 | c1ccc(CN2CCNCC(Cc3cnccn3)C2)cc1 (stereo unspecified) | -11.4%
57 | Cc1cc(C(=O)N2CCc3nc(N4CCOCC4)nc(C)c3C2)c(C)o1 | 55.7%
58 | N#Cc1ccc(NC2CCN(CC(F)F)CC2)c(F)c1 | 8.53%
59 | CCc1nc(C(=O)N2CC(C)CN(C)c3ccccc32)c[nH]1 (stereo unspecified) | -15%
60 | Cc1cc(-c2nn(C)c(Cl)c2CN2CCOCC(O)C2)no1 (stereo unspecified) | 41.8%
61 | Cc1nc(C2CCN(C[C@H](C)CO)CC2)cc(N2CCOCC2)n1 | 60.3%
62 | CC(C)n1nc(Cn2cccn2)c2c1CN(C1CCOCC1)C2 | -33%
63 | CCN(C(=O)CN1CCCC1c1ccc(F)cc1)c1ccccc1C (stereo unspecified) | -55.1%
64 | Cc1ccc(N2CCO[C@H]3CN(Cc4ccccn4)C[C@H]32)nn1 | 50.9%
65 | c1ccc(OCC2CC3(CCN(c4ncccn4)CC3)CO2)nc1 (stereo unspecified) | -34%
66 | Fc1ccc2[nH]c(C3CCCN3Cc3c[nH]cn3)nc2c1 (stereo unspecified) | 42.6%

Row | Compound | INHIBITION
67 | COCc1cc(NCC(F)(F)F)n2nccc2n1 | 7.24%
68 | COc1cccc(CN2CCCC2c2c(C)nn(C)c2C)c1 (stereo unspecified) | -14.8%
69 | CNS(=O)(=O)c1cccc(CNC(=O)c2cc(C)no2)c1 | -4.16%
70 | O=C(NC1CCN(c2ncccn2)CC1)c1cccc(-n2ccnc2)c1 | -2.94%
71 | Cn1ncc(C(=O)O)c1C(=O)Nc1nc2ccccc2s1 | 45.4%
72 | Cc1nn(C)c2cn(C(C)C(=O)NCc3cccnc3)nc12 (stereo unspecified) | -2.37%
73 | Cc1n[nH]c(C)c1C1COCCN1C(=O)Cc1ccccc1F (stereo unspecified) | 83.4%
74 | CN(C)C(=O)c1cccnc1SCc1ccccc1C#N | 1.61%
75 | O=C(O)[C@H]1C[C@H](C(=O)NCc2ccncc2)CN(CCC(F)(F)F)C1 | -78.5%
76 | Cc1c[nH]c(C2COCCN2S(=O)(=O)c2cn[nH]c2)n1 (stereo unspecified) | -8.12%
77 | O=C(OC1CCC1)c1ncccc1OCC(F)(F)F | 8.08%
78 | CN(Cc1ccnc2ccccc12)C1CCS(=O)(=O)C1 (stereo unspecified) | 45.2%
79 | Cc1cccc(C(CNC(=O)NCc2cc[nH]n2)N2CCOCC2)c1 (stereo unspecified) | 35.95%
80 | CC(C)N1CCCn2c(nc(CNC(=O)c3nccn3C)cc2=O)C1 | 71.6%
81 | Cn1ccc(C(=O)NCc2cccc(CN3CCCC3)c2)cc1=O | 48.8%
82 | CCOc1cccc(CNc2cnn(CC(C)C)c2CC)c1 | 39.5%
83 | Cc1noc(C)c1CN1CCN(Cc2ccncc2)c2ncccc2C1 | 29%
84 | CCC(O)CN1CCN(C(=O)CCc2c(C)noc2Cl)CC1 (stereo unspecified) | 25.1%
85 | CCCNC(=O)C1CCN(Cc2csc(CC)n2)CC1 | 15.3%
86 | Cn1nc(COc2cncnc2)c2c1CCN(Cc1ccco1)C2 | 63.5%
87 | CN(Cc1ccco1)C(=O)c1cccc(N2CCCC2=O)c1 | -27.9%
88 | CCc1nc(CN2CCCC(N(C)Cc3cnc(C)cn3)C2)no1 (stereo unspecified) | 24.3%

Row | Compound | INHIBITION
89 | COc1ccc(CC(=O)N2CC[C@@H]3[C@H](CC2)N(C)CCS3(=O)=O)cc1 | 18.5%
90 | Cc1n[nH]c(C)c1S(=O)(=O)N(C)Cc1nn(C)c(Cl)c1Cl | 23.8%
91 | CN(CC1CC1)S(=O)(=O)c1ccc(C(F)(F)F)cc1C#N | 47.2%
92 | CCOc1ccnc(N2CCN(C(=O)c3cnc[nH]3)CC2)n1 | 31.8%
93 | COc1cc(N2C[C@@H]3COC[C@]3(COCc3ccccn3)C2)ncn1 | 68.4%
94 | Cn1cc(CN2CC[C@H]3C[C@@H](c4nc(C5CC5)cs4)O[C@@H]3C2)cn1 | 47%
95 | O=C(NCCN1CCCC1)c1nc2c(o1)CN(C(=O)c1cccnc1)C2 | -42.8%
96 | Cc1ccccc1Oc1ncccc1CNC1CCC1 | 28%
97 | CC(=O)N1CCCC(c2cccc(-n3ccnc3)n2)C1 (stereo unspecified) | 36.7%
98 | OCC1(CC2CCCCO2)CCN(c2cnc3ccccc3n2)CC1 (stereo unspecified) | 83.9%
99 | Cc1noc([C@@H]2C[C@H]3OCC[C@H]3N(S(=O)(=O)c3ccccc3)C2)n1 | -5.08%
100 | c1cnc(Nc2cc(CCC3CCCNC3)ccn2)cn1 (stereo unspecified) | -26.2%
101 | CC(C)CN1C(=O)C2(CCN(Cc3ccc(F)cc3)C2)c2ccccc21 (stereo unspecified) | 38.2%
102 | COC(=O)CC(NC(=O)c1cccc(N2CCCC2=O)c1)C(=O)OC (stereo unspecified) | 2.55%
103 | COc1cccc(CN2CCN(c3cccc(C(C)C)n3)CC2)c1F | -26.1%
104 | Cc1nc(-c2ccc(S(=O)(=O)N3CCCCC3)cc2)co1 | 6.09%
105 | CCCS(=O)(=O)N1CCC(n2nc(-c3cc(C)oc3C)ccc2=O)CC1 | 68.4%
106 | CC(=O)NCc1noc2c1CN(Cc1cccs1)CC2 | 6.83%
